# NPSR antag: blocks cAMP signaling of the human neuropeptide S receptor. Potency, µM (series often up to 38.3 µM), for the others: at the top dose activity change, negative = inhibition, usual class: inhibitors. Q6W5P4. AID 1461. 220,000 tested, 1% active. CHO-NPSR cells, cAMP TR-FRET, antagonist mode; further: potency means the concentration at half of the fitted maximal effect; nearly all actives have a fitted effect of over 50% in size
# Target sequence (Q6W5P4 whole entry, looked up): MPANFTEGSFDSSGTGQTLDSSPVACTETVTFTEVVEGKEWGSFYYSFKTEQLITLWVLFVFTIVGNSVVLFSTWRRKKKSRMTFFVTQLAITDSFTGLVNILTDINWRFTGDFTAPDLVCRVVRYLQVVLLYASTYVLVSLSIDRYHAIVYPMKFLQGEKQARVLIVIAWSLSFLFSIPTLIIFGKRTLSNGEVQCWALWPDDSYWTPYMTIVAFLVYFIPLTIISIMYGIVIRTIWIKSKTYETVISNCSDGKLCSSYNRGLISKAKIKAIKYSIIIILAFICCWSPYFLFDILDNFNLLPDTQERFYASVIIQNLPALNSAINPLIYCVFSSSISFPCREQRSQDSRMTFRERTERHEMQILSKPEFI
# Tau FP inhib: inhibitors of human tau fibril formation; P10636; K18 P301L tau heparin fibrillization, Alexa594 FP, 6 h; Potency, µM (titrated, usually from 57.7 µM), for the others: at the top dose activity, negative = inhibition, actives largely listed as inhibitors; 280,000 tested, 0.39% active; further: potency means the concentration at half of the fitted maximal effect; nearly all actives have a fitted effect of over 55% in size
# Target sequence (P10636 561-689 P618L limits assumed): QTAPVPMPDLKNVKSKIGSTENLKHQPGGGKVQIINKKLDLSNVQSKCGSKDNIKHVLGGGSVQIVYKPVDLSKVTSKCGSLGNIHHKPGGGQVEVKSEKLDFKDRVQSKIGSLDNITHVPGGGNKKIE
#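 Human tau K18 […] P301L fragment, 15 uM unlabeled plus 0.24 uM Alexa 594-labeled tau (final), with compound and 20 uM heparin in 100 mM sodium acetate pH 7; 6 hr at 37 C, then Alexa 594 FP read.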
# KDM4E inh: JMJD2E (human) inhibition | B2RXH2 | JMJD2E catalytic domain, FDH-coupled NADH fluorescence (FDH is formaldehyde dehydrogenase) | Potency, µM (top dose mostly 57.1 µM), without a hit: at the top dose activity change, negative = inhibition, most hits filed as inhibitors | 230,000 tested, 1.6% active; active means well fitted inhibition curve with a large enough effect, not every such curve was filed as active; inconclusive means small, poorly fitted or top-dose-only effect, or another doubt; inactive means no such curve, though single readings can be large or run the other way;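 further: potency means the concentration at half of the fitted maximal effect; 0% = wells with enzyme and -100% = buffer wells without enzyme; nearly all actives have a fitted effect of over 50% in size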
# PNC assembly inh: perinucleolar compartment assembly inhibition; PC3M PTB-GFP, PNC prevalence imaging, 16 h; active compounds read low; 140,000 tested, 3.1% active; activity change (PNC), negative = inhibition, % at 10 µM; AID 2417;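 active means readout at or below -70, meaning at least 70% loss of cells showing the perinucleolar compartment, a nuclear body marking cancer cells; inconclusive means readout between -30 and a set limit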;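 further: plate controls were DMSO wells for no effect and camptothecin positive control wells for full effect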
#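 Compounds are pinned in duplicate onto adhered PC3M cells stably expressing GFP-tagged PTB and incubated 16 h at 37 C. Cells are then fixed, nuclei stained with Hoechst, and PNC-positive cells counted.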
# Tau fluor cs: counter-screen for tau fibril formation inhibitors; tau K18 P301L Alexa594 fluorescence, heparin fibrillization; Potency, µM (doses to about 57.7 µM), inactives show top-dose activity change, negative = decrease; 280,000 tested, 0.93% active; further: potency means the concentration at half of the fitted maximal effect; nearly all actives have a fitted effect of over 55% in size
#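 Human tau K18 P301L (15 uM unlabeled, 0.24 uM Alexa 594-labeled) in 100 mM sodium acetate pH 7 with 20 uM heparin, 6 hr at 37 C. ThT 30 uM added, 1 hr ambient; Alexa 594 FP and total fluorescence read at 555/632 nm.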
# Tau ThT inhib: blocks human tau fibril formation measured by thioflavin T | 270,000 tested, 2.1% active | recombinant tau K18 P301L (four-repeat tau fragment), heparin-induced fibrillization, ThT fluorescence | P10636 | Potency, µM (top dose mostly 57.4 µM), inactives show at the highest dose activity, negative = inhibition, hits mostly inhibitors; further: potency means the concentration at half of the fitted maximal effect; nearly all actives have a fitted effect of over 55% in size
#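 Aggregation was driven by heparin (20 uM final) acting on recombinant tau […] bearing P301L in 100 mM sodium acetate pH 7; fibrils were detected with Thioflavin T.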
# * = called active by the depositor; ? = inconclusive; / = no result given; [ ] = another dose, or the depositor's remark. Sampled rows, rich in hits. Any-hit rate of the full collection: about 5.1%. Unless noted, the call rests on the fitted dose curve; in most records, active means well fitted curve in the direction sought with a large enough effect; inconclusive means small, poorly fitted or top-dose-only effect, or another doubt; inactive means no such curve, though single readings can be large; an effect the other way counts as inactive or inconclusive. Unless noted, on the % scale 0 is the no-effect control and ±100 the full control effect.
SMILES,NPSR antag,Tau FP inhib,KDM4E inh,PNC assembly inh,Tau fluor cs,Tau ThT inhib
COc1ccc(O)c(/C=N/Nc2nc(Nc3ccccc3)nc(-n3nc(C)cc3C)n2)c1,1.3µM*,?,14µM*,?,?,?
CCNC(=O)c1sc(=S)n(-c2ccc(C)cc2)c1N,-3%[46.1 µM],1%,-1%,15,-14%,-15%
O=c1oc2ccccc2cc1-c1cn2cc(Cc3ccccc3F)sc2n1,/,-11%,/,/,-12%,-16%
COc1ccc(NCc2nnc3n2CCCCC3)c(OC)c1,/,-2%,/,/,1%,3%
Cc1ccc2nc(-c3ccccc3)nc(SC(C)C(=O)NCc3cccs3)c2c1 (stereo not given),2%[46.1 µM],7%,4%,28,-5%,-18%
O=C(Cn1c(-c2cccs2)cc2cc(Cl)ccc21)N1CCN(c2ccccc2F)CC1,/,0%,/,/,-3%,5%
CC(C)C(NS(=O)(=O)c1cccc2cccnc12)C(=O)Nc1ccc(OC(F)(F)F)cc1 (stereo not given),/,-13%,/,/,-29%,-13%
O=C(Nc1ccc(Cl)cc1)OCCN1CCN(Cc2ccccc2)CCC1=O,/,-7%[81.3 µM],/,/,-16%[81.3 µM],-2%[81.4 µM]
COc1ccc(N/C=C\C(=O)c2ccc(C)cc2)cc1OC,4%,3%,-5%,/,?,10µM*
O=C(NCCn1cc(SCc2ccccc2F)c2ccccc21)c1cccs1,/,-16%,/,/,?,?
O=C(Nc1ccc(N2CCN(C(=O)c3ccc(Cl)cc3)CC2)cc1)c1cc2ccccc2o1,-9%[46.1 µM],6%,-9%,35,?,?
CC(=O)c1ccc(N=Nc2ccc(C)cc2)cc1,2%,3%,0%,/,-25%,4.5µM*
C/C(=N/NC(=O)c1ccoc1C)c1ccc(NC(=O)C2CCCC2)cc1,-8%,5%,7%,-87*,7%,-5%
CN(CCO)c1nc(N)c2c(N)nc3c(c2c1C#N)CC(=O)N3C1CCCC1,-9%[46.1 µM],?,?,45,?,28µM*
Oc1c(C(c2cccc(Cl)c2)N2CCOCC2)sc2nc(-c3ccco3)nn12 (stereo not given),/,-8%,/,/,-14%,?
COc1ccc(N2CCN(C(=S)Nc3cccc(C)c3)CC2)cc1,-9%[46.1 µM],2%,-4%,-5,-12%,-12%
COC(=O)c1ccc(=O)n(Cc2ccco2)c1,9%,10%,32µM*,?,-11%,-15%
CC(=O)C1=C(S(=O)(=O)c2ccc(C)cc2)CS(=O)(=O)C1,-34%,28µM*,14µM*,/,-20%,25µM*
COc1ccc(Nc2oc(COc3ccccc3F)nc2C#N)cc1,-22%[46.1 µM],-7%,0%,1,?,?
COc1ccc(C(=O)c2cc([N+](=O)[O-])ccc2N2CCCC2)cc1,-30%,-1%,3%,-12,?,?
Cc1ccc(CN(C(=O)COc2cc(C)c(Cl)c(C)c2)c2ccccn2)o1,/,2%,/,/,-12%,-16%
CC(C)(C)n1nnnc1C(c1cccnc1)N1CCN(C2CCCCC2)CC1 (stereo not given),4%[46.1 µM],3%,0%,-84*,4%,4%
CC1(C)Cc2ccccc2C2=NNC(=O)C2=N1,-21%,?,?,/,-12%,16µM*
CCC(C)(C)n1nnnc1C(c1ccc2ncccc2c1)N1CCN(c2nc3ccccc3s2)CC1 (stereo not given),?,-4%,-15%,-86*,-29%,-26%
Cc1oc2ccc(O)cc2c1C(=O)c1ccc([N+](=O)[O-])cc1,6%,13%,9%,11,-25%,-13%
SMILES,NPSR antag,Tau FP inhib,KDM4E inh,PNC assembly inh,Tau fluor cs,Tau ThT inhib
CCOc1ccc(S(=O)(=O)NCc2nc3cccnc3n2Cc2ccccc2OC)cc1,/,6%,/,/,-19%,-9%
CCOC(=O)c1c(C)oc2ncnc(N3CCN(c4ccccc4F)CC3)c12,/,-7%,/,/,-13%,-13%
Cc1cccc2sc(NC(=O)C3CCCN(S(=O)(=O)c4cccc5nonc45)C3)nc12 (stereo not given),-20%[46.1 µM],8%,?,-100*,-19%,4%
Cc1nc2c(c(C)c1CCC(=O)NCc1ccc(Cl)cc1)c(=O)n(C)c(=O)n2C,/,1%,/,/,-6%,0%
CC(=O)NC1CCCN(O)C(=O)/C=C(\C)CCOC(=O)C(NC(C)=O)CCCN(O)C(=O)/C=C(\C)CCOC(=O)C(NC(C)=O)CCCN(O)C(=O)/C=C(\C)CCOC1=O (stereo not given),-16%,-3%,7.9µM*,/,-7%,-13%
Oc1ccc(N=Nc2ccc3c(c2)OCCO3)c(O)c1,-9%,5%,-1%,/,?,3.2µM*

# From PubChem BioAssay
